Values joined by “and” are separate entries in the source; they are usually repeats but may differ in a detail not shown here. Equal values may be shown once. The campaign covered roughly 5,500 compounds. About 2,000 (36%) were called active. Roughly 18% stayed inconclusive and do not appear here. No stated cut-off is given here; in the data, active means normalized growth mostly below about 0.91 (no sharp cut-off); inconclusive means no clear call, values can overlap the other calls; inactive means mostly above about 0.92. The list shows a part of the results.
Test: chemical genetic growth profiling, strain panel (AID 1159580);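 further: tested at 20 µM; growth read once vehicle control cultures reached saturation at 30 °C; 1 = growth at the plate median or of vehicle wells; lower values mean less growth of the strain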
Conditions: growth OD

Measured: normalized growth

COc1cc(Cc2cnc(N)nc2N)cc(OC)c1OC
inactive: S. cerevisiae deletion strains, locus YJR075W, strain HOC1, active compounds read low 1.01 | S. cerevisiae deletion strains, locus YKL009W, strain mrt4, active compounds read low 1.04 | S. cerevisiae deletion strains, locus YKL068W, active compounds read low 0.986 | S. cerevisiae deletion strains, locus YKL085W, strain MDH1 (second series), active compounds read low 1.03 | S. cerevisiae deletion strains, locus YKL085W, strain MDH1, active compounds read low 1.03 | S. cerevisiae deletion strains, locus YKL160W, strain elf1, active compounds read low 1.01 | S. cerevisiae deletion strains, locus YKL190W, strain CNB1, active compounds read low 1.01 | S. cerevisiae deletion strains, locus YKR001C, strain vps1, active compounds read low 0.989 | S. cerevisiae deletion strains, locus YKR026C, strain gcn3, active compounds read low 1 | S. cerevisiae deletion strains, locus YKR091W, strain srl3, active compounds read low 1.01 | S. cerevisiae deletion strains, locus YLL001W, strain dnm1, active compounds read low 0.993 | S. cerevisiae deletion strains, locus YLL026W, active compounds read low 1.01 | S. cerevisiae deletion strains, locus YLL041C, strain sdh2, active compounds read low 1.01 | S. cerevisiae deletion strains, locus YLR027C, strain aat2, active compounds read low 1.01 | S. cerevisiae deletion strains, locus YLR039C, strain RIC1, active compounds read low 1.03 | S. cerevisiae deletion strains, locus YLR058C, strain SHM2, active compounds read low 1 | S. cerevisiae deletion strains, locus YLR102C, strain apc9, active compounds read low 0.994 | S. cerevisiae deletion strains, locus YLR113W, strain HOG1, active compounds read low 0.994 | S. cerevisiae deletion strains, locus YLR221C, strain rsa3, active compounds read low 0.998 | S. cerevisiae deletion strains, locus YLR258W, strain gsy2, active compounds read low 1.02 | S. cerevisiae deletion strains, locus YLR262C, strain YPT6 (second series), active compounds read low 1.01 | S. cerevisiae deletion strains, locus YLR262C, strain YPT6, active compounds read low 1.03 | S. cerevisiae deletion strains, locus YLR268W, strain sec22, active compounds read low 0.978 | S. cerevisiae deletion strains, locus YLR320W, strain mms22, active compounds read low 1.02 | S. cerevisiae deletion strains, locus YLR330W, strain CHS5, active compounds read low 1 | S. cerevisiae deletion strains, locus YLR342W, strain FKS1 (second series), active compounds read low 0.992 | S. cerevisiae deletion strains, locus YLR342W, strain FKS1, active compounds read low 1 | S. cerevisiae deletion strains, locus YLR357W, strain rsc2, active compounds read low 0.998 | S. cerevisiae deletion strains, locus YLR370C, strain arc18, active compounds read low 1.01 | S. cerevisiae deletion strains, locus YLR371W, strain rom2, active compounds read low 0.991 | S. cerevisiae deletion strains, locus YLR384C, strain iki3, active compounds read low 1.02 | S. cerevisiae deletion strains, locus YLR418C, strain cdc73, active compounds read low 0.961 | S. cerevisiae deletion strains, locus YML016C, strain PPZ1, active compounds read low 0.994 | S. cerevisiae deletion strains, locus YML032C, strain rad52, active compounds read low 0.981 | S. cerevisiae deletion strains, locus YML120C, strain ndi1, active compounds read low 1.02 | S. cerevisiae deletion strains, locus YML124C, strain tub3, active compounds read low 0.991 | S. cerevisiae deletion strains, locus YMR058W, strain fet3, active compounds read low 1 | S. cerevisiae deletion strains, locus YMR078C, strain ctf18, active compounds read low 0.987 | S. cerevisiae deletion strains, locus YMR125W, strain sto1, active compounds read low 1.04 | S. cerevisiae deletion strains, locus YMR129W, active compounds read low 1.01 | S. cerevisiae deletion strains, locus YMR205C, strain PFK2, active compounds read low 1.03 | S. cerevisiae deletion strains, locus YMR223W, strain ubp8, active compounds read low 1.01 | S. cerevisiae deletion strains, locus YMR231W, strain pep5, active compounds read low 1.02 | S. cerevisiae deletion strains, locus YMR263W, strain SAP30, active compounds read low 1 | S. cerevisiae deletion strains, locus YMR307W, strain GAS1, active compounds read low 1.03 and 1 | S. cerevisiae deletion strains, locus YNL067W, strain RPL9B, active compounds read low 1 | S. cerevisiae deletion strains, locus YNL071W, strain lat1, active compounds read low 1.01 | S. cerevisiae deletion strains, locus YNL128W, strain TEP1, active compounds read low 0.998 | S. cerevisiae deletion strains, locus YNL153C, strain GIM3, active compounds read low 0.991 | S. cerevisiae deletion strains, locus YNL175C, strain NOP13, active compounds read low 0.937 | S. cerevisiae deletion strains, locus YNL183C, strain NPR1, active compounds read low 0.934 | S. cerevisiae deletion strains, locus YNL197C, strain WHI3, active compounds read low 0.956 | S. cerevisiae deletion strains, locus YNL209W, strain ssb2, active compounds read low 1.01 | S. cerevisiae deletion strains, locus YNL224C, strain SQS1, active compounds read low 0.981 | S. cerevisiae deletion strains, locus YNL233W, strain BNI4, active compounds read low 1.01 | S. cerevisiae deletion strains, locus YNL248C, strain rpa49, active compounds read low 1.02 | S. cerevisiae deletion strains, locus YNL250W, strain rad50, active compounds read low 0.988 | S. cerevisiae deletion strains, locus YNL271C, strain bni1, active compounds read low 0.985 | S. cerevisiae deletion strains, locus YNL298W, strain CLA4, active compounds read low 0.985 | S. cerevisiae deletion strains, locus YNL307C, strain MCK1, active compounds read low 0.994 | S. cerevisiae deletion strains, locus YNL322C, strain KRE1 (second series), active compounds read low 1.03 | S. cerevisiae deletion strains, locus YNL322C, strain KRE1, active compounds read low 1 and 0.976 | S. cerevisiae deletion strains, locus YNR049C, strain mso1, active compounds read low 1.01 | S. cerevisiae deletion strains, locus YNR052C, strain pop2, active compounds read low 0.986 | S. cerevisiae deletion strains, locus YOL006C, strain TOP1, active compounds read low 0.954 | S. cerevisiae deletion strains, locus YOL012C, strain htz1 0.78 | S. cerevisiae deletion strains, locus YOL147C, strain pex11, active compounds read low 0.996 | S. cerevisiae deletion strains, locus YOR001W, strain rrp6, active compounds read low 1.01 | S. cerevisiae deletion strains, locus YOR061W, strain CKA2, active compounds read low 1 | S. cerevisiae deletion strains, locus YOR069W, strain VPS5, active compounds read low 0.993 | S. cerevisiae deletion strains, locus YOR070C, strain gyp1, active compounds read low 1.01 | S. cerevisiae deletion strains, locus YOR080W, strain dia2, active compounds read low 1.03 | S. cerevisiae deletion strains, locus YOR083W, strain WHI5 (second series), active compounds read low 0.975 | S. cerevisiae deletion strains, locus YOR083W, strain WHI5, active compounds read low 0.999 | S. cerevisiae deletion strains, locus YOR106W, strain vam3, active compounds read low 1.01 | S. cerevisiae deletion strains, locus YOR136W, strain idh2, active compounds read low 0.992 | S. cerevisiae deletion strains, locus YOR144C, strain elg1, active compounds read low 0.989 | S. cerevisiae deletion strains, locus YOR184W, strain ser1, active compounds read low 0.991 | S. cerevisiae deletion strains, locus YOR231W, strain MKK1, active compounds read low 0.993 | S. cerevisiae deletion strains, locus YOR265W, strain rbl2, active compounds read low 1.01 | S. cerevisiae deletion strains, locus YOR270C, strain vph1, active compounds read low 1 | S. cerevisiae deletion strains, locus YOR290C, strain snf2, active compounds read low 1.03 | S. cerevisiae deletion strains, locus YOR316C, strain cot1, active compounds read low 0.994 | S. cerevisiae deletion strains, locus YPL051W, strain arl3, active compounds read low 1 | S. cerevisiae deletion strains, locus YPL055C, strain LGE1, active compounds read low 1.05 and 1.01 | S. cerevisiae deletion strains, locus YPL078C, strain atp4, active compounds read low 1.01 | S. cerevisiae deletion strains, locus YPL106C, strain sse1, active compounds read low 1.04 | S. cerevisiae deletion strains, locus YPL240C, strain hsp82, active compounds read low 1.01 | S. cerevisiae deletion strains, locus YPL241C, strain CIN2, active compounds read low 1 | S. cerevisiae deletion strains, locus YPL256C, strain CLN2, active compounds read low 0.982 | S. cerevisiae deletion strains, locus YPR119W, strain clb2, active compounds read low 0.986 | S. cerevisiae deletion strains, locus YPR141C, strain kar3, active compounds read low 0.987 | S. cerevisiae deletion strains, locus YPR163C, strain tif3, active compounds read low 0.988 | S. cerevisiae deletion strains, locus YPR167C, strain met16, active compounds read low 0.985 | S. cerevisiae deletion strains, strain wtn01, active compounds read low 0.977 | S. cerevisiae strains, strain wild type, active compounds read low 1.01

Source: PubChem BioAssay AID1159580 (chemical genetic matrix, 2015)
